Sampled rows, rich in hits. Any-hit rate of the full collection: about 4.1%.
BoNT-A LC inh2 – BoNT A light chain protease inhibition. AID 588499. hit rate 0.17% among 360,000. inhibition, % at 10 µM. multiplex microsphere protease substrate cleavage, flow cytometry; also: plate controls were buffer without enzyme for full effect and enzyme alone for no effect
Bead autofluor – compound fluorescence in toxin protease inhibitor counterscreen; compound autofluorescence counterscreen, microsphere flow cytometry; hits give high values; fluorescence intensity (no concentration beside the values); hit rate 3.1% among 360,000; in the data active = fluorescence intensity above about 16000; inconclusive = no clear call, values can overlap the other calls
Anthrax LF inh2 – blocks Bacillus anthracis lethal factor protease | multiplex microsphere protease cleavage assay, LF | inhibition, % at 10 µM | P15917 | hit rate 0.12% among 360,000; also: plate controls were buffer without enzyme for full effect and enzyme alone for no effect
DUSP3 inh – blocks human VHR1 dual specificity phosphatase; P51452; recombinant VHR phosphatase, pNPP absorbance; inhibition, % at 13.3 µM; hit rate 0.52% among 290,000; AID 1654; in the data active = inhibition above about 50%
BoNT F protease – inhibitors of Botulinum neurotoxin F light chain protease | AID 588497 | inhibition, % at 10 µM | hit rate 0.22% among 360,000 | Multiplex microsphere protease cleavage assay, flow cytometry; in the data active = inhibition above about 35%, passing the limit was not always enough; inconclusive = no clear call, values can overlap the other calls; also: plate controls were buffer without enzyme for full effect and enzyme alone for no effect
MazF activator – activators of E. coli MazEF toxin-antitoxin RNase; P0AE70; hit rate 0.32% among 350,000; activation, % at 20 µM; FAM/BHQ RNA-DNA oligo cleavage fluorescence, 5 h; AID 504720; in the data active = activation above about 50%
An asterisk follows results filed as active; ? = inconclusive; . = not tested or not shown. Rule as the data show it, unless noted: active = inhibition above about 30%; inconclusive = no clear call, values can overlap the other calls; inactive = below that.

SMILES	BoNT-A LC inh2	Bead autofluor	Anthrax LF inh2	DUSP3 inh	BoNT F protease	MazF activator
O=c1[nH]c(=O)n(Cc2ccco2)c2c1C(C(F)(F)F)(C(F)(F)F)N=C(CCc1ccccc1)N2	3	8965	0	41	18	1
Cc1ccc(S(=O)(=O)Nc2ccccc2F)cc1C(=O)NCCCN1CCCC1=O	-1	22774*	-2	29	-1	3
COC(=O)c1cc(OC)c(OC)cc1NC(=S)N1CCCCC1	5	20422*	2	17	8	4
CCNc1nc(OC)nc(Oc2ccc(=O)n(-c3ccccc3)n2)n1	1	3471	2	2	11	16
Cc1ccc(NC(=O)CC2S/C(=N/N=C/c3ccco3)NC2=O)cc1Cl (stereo not drawn)	0	2640	-3	8	-4	-7
CCN1CCN(C(c2cccs2)C(C)NC(=O)c2cccc(OC)c2)CC1 (stereo not drawn)	-1	5537	-9	9	-11	1
Cn1c(=O)oc2cc(S(=O)(=O)NCc3ccc(Cl)cc3)ccc21	-1	5052	2	-14	1	6
CC1(C)Cc2c(c(=S)nc(-c3ccccc3)n2CCO)CO1	0	4824	0	-25	-13	0
CCOC(=O)C1C(=O)NC(SC)=C(C#N)C1c1ccccc1F (stereo not drawn)	0	22567*	-2	24	1	3
O=C(O)c1ccc(-n2nc(C(F)(F)F)c3c2-c2ccoc2CC3)cc1	-6	21579*	1	1	-6	3
Cc1ccccc1N1CCN(Cc2c(C#N)c3ccccc3n2C)CC1	-4	23866*	-1	30	-6	2
COc1ccc(-c2c(C)nc3c(-c4ccccn4)cnn3c2N)cc1	-2	3005	-6	11	-25	3
COc1cc(OC)cc(N(C(=O)CNC(=O)c2ccco2)C(C(=O)NCC2CCCO2)c2ccccc2)c1 (stereo not drawn)	1	5555	0	58*	4	7
OCC[C@@H]1C[C@@H](O)[C@H](O)[C@]2(CCCc3ccccc3O2)O1	-1	3022	-2	52*	-8	4
CC1CCN(c2cc(C#N)c(C#N)cc2[N+](=O)[O-])CC1	-1	23005*	0	0	-3	10
Cc1ccccc1NC(=O)c1cccc(N2C(=O)C3C4CCC(C4)C3C2=O)c1 (stereo not drawn)	?	23697*	-1	27	-5	-12
COc1cc(NC(=O)c2c(F)c(F)c(F)c(F)c2F)c(OC)cc1Cl	2	21733*	-2	8	1	7
CCSc1ccc(C(=O)Nc2cccc(C)n2)cc1[N+](=O)[O-]	-1	2606	2	-5	-6	-8
COc1ccc(C2=NOC(C(=O)Nc3ccc4c(c3)OCCO4)C2)c(OC)c1 (stereo not drawn)	0	3641	-2	2	-12	1
CC(C)c1ccc(CN(C(=O)c2cccs2)C2CCS(=O)(=O)C2)cc1 (stereo not drawn)	0	5616	0	10	6	1
Cc1ccc2cc3c(N)c4c(C)ccc(C)c4nc3nc2c1	2	1713	-8	7	-41	55*
COc1ccc(S(N)(=O)=O)cc1C(=O)NNC(=O)CN(C)S(=O)(=O)c1ccc(Cl)cc1	0	3710	1	.	-6	8
COc1ccc(CN2C(=O)CCC2(C)C(=O)NC2CCCCCC2)cc1 (stereo not drawn)	-2	23241*	-3	0	1	11
CN(CC(=O)Nc1cccc(F)c1)C(=O)c1cccnc1Sc1ccc(Cl)cc1	2	5590	-3	.	-10	-2
CCCN(CCC)C(C)C(=O)NCC1(c2ccccc2)CCCC1 (stereo not drawn)	0	4589	-4	21	-3	-7
SMILES	BoNT-A LC inh2	Bead autofluor	Anthrax LF inh2	DUSP3 inh	BoNT F protease	MazF activator
COc1ccc(C=NN=C2c3ccccc3-c3ccccc32)cc1OC	0	3690	-5	.	-3	-1
COC(=O)CC1COc2ccccc2N1C(=O)/C=C/c1ccccc1 (stereo not drawn)	-3	3369	2	7	-7	8
CCNC(=O)C1CCCN(Cc2cc(C(F)(F)F)ccc2Cl)CC1 (stereo not drawn)	-1	4208	-4	.	-3	.
CCc1nc2ccccc2c(C(=O)NCc2ccccc2)c1C	2	3160	-2	6	27	0
CCOC(=O)CN1C(=O)CSc2ccccc21	-3	24381*	1	21	-6	-1
COc1ccc(Oc2c(C)oc3cc(OC(=O)N4CCOCC4)ccc3c2=O)cc1	-1	16237*	-2	-5	1	0
CCN(CC)CCN(Cc1cc2cc3c(cc2[nH]c1=O)OCCO3)C(=S)NC	-1	3170	7	40	10	2
COc1ccccc1N(C(=O)c1snc(C(N)=O)c1N)C(C(=O)NC1CCCCC1)c1cccc(OC)c1OC (stereo not drawn)	-3	4866	-4	18	-16	4
O=C(CN1CCC(c2nc3ccccc3[nH]2)CC1)Nc1ccc2c(c1)OCO2	4	21412*	-5	10	3	0
COc1ccc(NC(=O)C[C@H]2C(=O)N(C3CCCCC3)C[C@@H]2CSC)cc1	-1	3528	-6	.	-2	8
O=C(NCc1ccc(Cl)cc1)C1=Cc2cc(Cl)ccc2OC1	2	21246*	1	-14	1	1
CC(=O)Nc1ccc(C(=O)N2CCCCC2c2cc(C(=O)NC(C)C)no2)cc1 (stereo not drawn)	0	4057	-1	.	4	.
COc1ccccc1N1CCN(/N=C/c2cc(OC)c(O)c(OC)c2)CC1	-1	10923	2	-5	4	8
Cc1ccc(NC(=O)c2cc(S(=O)(=O)N3CCC4(CC3)OCCO4)ccc2F)cc1	3	22105*	0	2	5	10
CCOC(=O)[C@H]1[C@H]2COc3ccc(Cl)cc3[C@@H]2N2C(=O)CNC(=O)[C@@]12C	0	4017	0	.	-2	4
Cc1nn(Cc2ccccc2)c(Cl)c1C(=O)NCc1ccc(C)n1C	?	19508*	-7	32	2	-2
CC1(c2ccc(Cl)cc2Cl)NC(=O)N(CC(=O)NC2CCCCC2)C1=O (stereo not drawn)	0	5409	-6	.	-3	-3
NC1=NC2(CCCCC2)N=C(Nc2ccc(F)cc2F)N1	-4	24883*	0	34	-1	3
C=CCn1cnc2c(c1=O)c1nc3ccccc3nc1n2/N=C/c1ccccn1	-2	20073*	-1	25	-3	2
O=C(Nc1cccc(C(F)(F)F)c1)c1ccc2sc([C@@H]3O[C@H](CO)[C@H](O)[C@H](O)[C@H]3O)nc2c1	0	3664	-5	.	0	.
CCCCCCN1C[C@@H](O)[C@H](n2cc(-c3ccc(F)cc3)nn2)C[C@@H]1c1ccccc1	0	3770	-6	.	3	2
COc1ccc(CN2C(=O)c3cccnc3C2Nc2ccc(OC)c(Cl)c2)cc1 (stereo not drawn)	?	22056*	0	28	2	9
CC(C)(C)C1CCCCC1NC(=O)c1ccncc1 (stereo not drawn)	1	3432	15	16	-19	-7

Source: PubChem
